Experimental findings from PubChem BioAssay (NCATS) are described below.

The structures appear in SMILES notation. Inconclusive results are not listed. Values without a mark were called inactive. Activity calls are given as the source filed them. Calls follow the shape of the dose curve; as a rule, active = well fitted curve in the direction sought with a large enough effect; inconclusive = small, poorly fitted or top-dose-only effect, or another doubt; inactive = no such curve, though single readings can be large; an effect the other way counts as inactive or inconclusive.

Experiment [1] can be described thus: BET inhibitor-based combinations targeting novel dependencies in MECOM-rearranged (r) AML: SET-2 cell line (AID 2202231). Also: nearly all actives have a fitted effect of over 35% in size.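 As to viability: plate controls were DMSO treated cells for no effect and wells without cells for full effect.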 The conditions noted are these: SET-2 AML cells viability, CellTiter-Glo luminescence, 48 h; viability: active compounds read low, concentration not given here. Put shortly: (§1)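 Viability of cells (500 per well) is scored by luminescent CellTiter-Glo at 48 hr post-dosing. Eleven-point titrations are normalized to DMSO and empty controls and reduced to AUC values.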
(In general: Cellular ATP, detected with luciferase, serves as a proxy for viable cell number.)

Experiment [2] can be described thus: BET inhibitor-based combinations targeting novel dependencies in MECOM-rearranged (r) AML: OCI-AML3 cell line (AID 2202232). Also: nearly all actives have a fitted effect of over 35% in size.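 As to viability (% of control): plate controls were DMSO vehicle wells for no effect and wells without cells for full effect.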 The note with it: CellTiter-Glo luminescence, 48 h; Potency: OCI-AML3 viability; series mostly up to 46 µM. Put shortly:
as §1

Experiment [3] can be described thus: BET inhibitor-based combinations targeting novel dependencies in MECOM-rearranged (r) AML: MV-4-11 cell line (AID 2202233). Also: nearly all actives have a fitted effect of over 45% in size.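 As to viability, % of control: plate controls were DMSO for no effect and blank wells for full effect.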 The note with it: MV-4-11 AML viability, CellTiter-Glo luminescence, 48 h; series mostly up to 46 µM. An outline of the steps: (§2)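 Using pin-tool transfer, drugs were added in 11 doses to cells (500/well), incubated 48 hr, and assessed with CellTiter-Glo. Z-AUC is a mean-centring transformation applied separately to each screened line.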

Experiment [4] can be described thus: BET inhibitor-based combinations targeting novel dependencies in MECOM-rearranged (r) AML: UCSD-AML1 cell line (AID 2202235). Also: nearly all actives have a fitted effect of over 40% in size.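 As to viability (% of control): plate controls were DMSO vehicle wells for no effect and blank wells for full effect.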 The conditions noted are these: UCSD-AML1 AML cells viability, CellTiter-Glo, 48 h; series mostly up to 46 µM. An outline of the steps:
as §2

A short description of experiment [5]: BET inhibitor-based combinations targeting novel dependencies in MECOM-rearranged (r) AML: AML-191 cell line (AID 2202236; also: nearly all actives have a fitted effect of over 35% in size;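 as to viability (% of control): plate controls were vehicle wells for no effect and wells without cells for full effect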). The note with it: AML-191 viability, CellTiter-Glo luminescence, 48 h; series mostly up to 46 µM. Put shortly:
as §1

Experiment [6] in a line: BET inhibitor-based combinations targeting novel dependencies in MECOM-rearranged (r) AML: AML-194 cell line (AID 2202237; also: nearly all actives have a fitted effect of over 40% in size;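 as to viability (% of control): plate controls were vehicle wells for no effect and wells without cells for full effect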). The conditions noted are these: AML-194 (MECOM-r AML) viability, CellTiter-Glo, 48 h; series mostly up to 46 µM. An outline of the steps: as §1
Experiment [7] is described as follows: BET inhibitor-based combinations targeting novel dependencies in MECOM-rearranged (r) AML: HNT-34 cell line (AID 2202234). Also: nearly all actives have a fitted effect of over 35% in size.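 As to viability (% of control): plate controls were vehicle wells for no effect and cell-free wells for full effect.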 The conditions noted are these: HNT-34 AML viability, CellTiter-Glo luminescence, 48 h; series mostly up to 46 µM. An outline of the steps: as §2
Potency is read from the fitted curve at half-maximal effect.

As for `Cc1ccc(NC(=O)c2ccc3c(c2)OCCO3)cc1NC(=O)c1ccc2nc(OCCN3CCCC3)ccc2c1`, the Potency in experiment [1] was 0.144 µM (active); in experiment [2], 0.257 µM (active); in experiment [3], 0.091 µM (active); in experiment [4], 0.129 µM (active); in experiment [5], 0.162 µM (active); in experiment [6], 0.204 µM (active).
For the compound `CN(C)Cc1ccc(S(=O)(=O)n2ccc(/C=C/C(=O)NO)c2)cc1`, the Potency in experiment [1] was 3.72 µM (active); in experiment [2] it was 5.25 µM (active); in experiment [3] it was 2.35 µM (active); in experiment [4], 4.68 µM (active); in experiment [5], 4.17 µM (active); in experiment [6], 5.9 µM (active).
As to `COc1ccc(CNC(=O)c2cc(-c3cncc(Cl)c3)cnc2-c2ccccn2)nc1OC`, the viability (usually a read-out of living cells in per cent, often relative to untreated cells) in experiment [1] is 109%. Moreover, the Potency entry in experiment [2], in experiment [7], in experiment [4], in experiment [5] and in experiment [6] was “inactive” each time.
Take `CN(C)CCN1C(=O)c2cccc3cc(NC(N)=O)cc(c23)C1=O`: the Potency is 18.6 µM (active) in experiment [1]; 13.2 µM (active) in experiment [2]; 8.33 µM (active) in experiment [7]; 5.9 µM (active) in experiment [4]; 9.34 µM (active) in experiment [5]; 9.34 µM (active) in experiment [6].
With `CCCC[C@@H](C=O)NC(=O)[C@H](CC(C)C)NC(=O)OCc1ccccc1`, the values for the Potency in experiment [1], in experiment [2] and in experiment [3] were 18.6 µM (active), 13.2 µM (active) and 18.6 µM (active), respectively. For the same compound, the Potency entry in experiment [4] and in experiment [6] was “inactive” each time.
Regarding `C[C@@H](Nc1cc(F)cc(F)c1)c1cc(C(=O)N(C)C)cc2c(=O)cc(N3CCOCC3)oc12`, the viability in experiment [1] is 109%. In addition, the Potency in experiment [2] is 5.9 µM (active); in experiment [5] it was 23.5 µM (active).
Take `CNCCN(C)Cc1cn[nH]c1-c1ccc(OC2CC(OCCC3CCOCC3)C2)cc1` (stereo not given): the viability in experiment [1] was 95.3%. The Potency in experiment [3] was 20.9 µM (active).
The corresponding values for `Cc1cc(C)cc(Oc2ccc(CNC(=O)[C@H](C)N)cc2C)c1` are 109% and 18.6 µM (active).
As for `CC(C)(O)[C@H]1CC[C@@](C)([C@H]2[C@@H](O)C[C@@]3(C)[C@@H]4C[C@H](O[C@@H]5O[C@H](CO)[C@@H](O)[C@H](O)[C@H]5O)[C@H]5C(C)(C)[C@@H](O[C@@H]6OC[C@@H](O)[C@H](O)[C@H]6O)CC[C@@]56C[C@@]46CC[C@]23C)O1`, the viability in experiment [1] is 118%. Also, the Potency entry in experiment [3], in experiment [7], in experiment [4], in experiment [5] and in experiment [6] was “inactive” in each case.
On to `c1ccc2c(-c3cnn4cc(-c5ccc(OCCN6CCOCC6)cc5)cnc34)ccnc2c1`, for which the Potency was 12.9 µM (active) in experiment [1], 4.56 µM (active) in experiment [3] and 8.11 µM (active) in experiment [7].
On to `COc1cccc2c1C(=O)c1c(O)c3c(c(O)c1C2=O)C[C@@](O)(C(C)=O)C[C@@H]3O[C@H]1C[C@H](N)[C@H](O)[C@H](C)O1`, for which the results for the Potency in experiment [1], in experiment [2] and in experiment [5] were 0.59 µM (active), 0.0934 µM (active) and 0.186 µM (active), respectively.
For the compound `Nc1nc2cc(-c3ccc4ncc(C(=O)N5CCOCC5)n4c3)ccc2o1`, the viability in experiment [1] was 99.4%. The results for the Potency in experiment [3], in experiment [7] and in experiment [4] were 16.6 µM (active), 16.6 µM (active) and 8.33 µM (active), respectively.
Take `Nc1ncnc2nc(-c3ccc(N4CCOCC4)nc3)cc(-c3cccc(Br)c3)c12`: the viability in experiment [1] is 91.6%. For the same compound, the Potency in experiment [3] was 8.33 µM (active).
For the compound `COCCNc1cc(NC(=O)N2CCCc3cc(CN4CCN(C)CC4=O)c(C=O)nc32)ncc1C#N`, the viability in experiment [1] is 114%. For the same compound, the viability, % of control in experiment [3] is 97.1% [at 8.46 µM]. Moreover, the viability (% of control) in experiment [7] was 102% [at 8.46 µM]; in experiment [4], 96.8% [at 8.46 µM]; in experiment [5], 96.5% [at 8.46 µM].
Take `Nc1nc(F)nc2c1ncn2C1OC(COP(=O)(O)O)C(O)C1O` (stereo not given): the Potency was 4.68 µM (active) in experiment [1]; 18.6 µM (active) in experiment [3]; 16.6 µM (active) in experiment [7]; 2.63 µM (active) in experiment [4]; 6.61 µM (active) in experiment [5]; 9.34 µM (active) in experiment [6].
For `CC1(N)CCN(c2cccnc2NC(=O)c2nc(-c3ncccc3C(F)(F)F)cnc2N)CC1`, the viability in experiment [1] is 101%. In addition, the Potency was 7.42 µM (active) in experiment [3] and 18.6 µM (active) in experiment [7].
For the compound `Cc1nnn(C)c1-c1cnc2c3ccc(C(C)(C)O)cc3n([C@H](c3ccccc3)C3CCOCC3)c2c1`, the Potency in experiment [1] was 0.0148 µM (active); in experiment [3], 0.0042 µM (active); in experiment [7] it was 0.0295 µM (active); in experiment [4], 0.0263 µM (active); in experiment [5], 0.0263 µM (active); in experiment [6], 0.0661 µM (active).
Regarding `COc1nc(OCc2cccc(-c3ccccc3)c2C)ccc1CNCCNC(C)=O`, the Potency in experiment [1] is 26.3 µM (active); in experiment [3], 16.6 µM (active); in experiment [7] it was 26.3 µM (active); in experiment [4], 20.9 µM (active); in experiment [5] it was 18.6 µM (active); in experiment [6], 26.3 µM (active).
With `C=C1C(=CC=C2CCC[C@]3(C)[C@@H]([C@H](C)C=C[C@H](C)C(C)C)CC[C@@H]23)C[C@@H](O)C[C@@H]1O`, the Potency in experiment [1] is 23.5 µM (active); in experiment [3], 16.6 µM (active); in experiment [7], 18.6 µM (active); in experiment [5], 23.5 µM (active). For the same compound, the Potency entry in experiment [4] is “inactive”.
For the compound `CS(=O)(=O)c1ccc(-c2cnc(NCc3ccco3)n3cnnc23)cc1`, the viability in experiment [1] is 108%. The Potency entry in experiment [3], in experiment [7], in experiment [4] and in experiment [5] was “inactive” each time.
